Laboratory results as given in publication PMC4336329 (PLoS ONE, 2015).
The whole screen tested about 310,000 compounds, of which about 14,000 (4.5%) showed an effect of 50% or more. The effect is printed as a negative number. Shown is part of a subset that was picked to be rich in strong results.

target: human ether-à-go-go-related gene (hERG) potassium channel (human, UniProt Q12809); test: primary screen, population patch clamp on CHO cells stably expressing hERG; higher = less effect of the substance
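Also: peak tail current of the secondary pulse compared with the same well before compound.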

Chain of human ether-à-go-go-related gene (hERG) potassium channel (Q12809 whole entry, looked up): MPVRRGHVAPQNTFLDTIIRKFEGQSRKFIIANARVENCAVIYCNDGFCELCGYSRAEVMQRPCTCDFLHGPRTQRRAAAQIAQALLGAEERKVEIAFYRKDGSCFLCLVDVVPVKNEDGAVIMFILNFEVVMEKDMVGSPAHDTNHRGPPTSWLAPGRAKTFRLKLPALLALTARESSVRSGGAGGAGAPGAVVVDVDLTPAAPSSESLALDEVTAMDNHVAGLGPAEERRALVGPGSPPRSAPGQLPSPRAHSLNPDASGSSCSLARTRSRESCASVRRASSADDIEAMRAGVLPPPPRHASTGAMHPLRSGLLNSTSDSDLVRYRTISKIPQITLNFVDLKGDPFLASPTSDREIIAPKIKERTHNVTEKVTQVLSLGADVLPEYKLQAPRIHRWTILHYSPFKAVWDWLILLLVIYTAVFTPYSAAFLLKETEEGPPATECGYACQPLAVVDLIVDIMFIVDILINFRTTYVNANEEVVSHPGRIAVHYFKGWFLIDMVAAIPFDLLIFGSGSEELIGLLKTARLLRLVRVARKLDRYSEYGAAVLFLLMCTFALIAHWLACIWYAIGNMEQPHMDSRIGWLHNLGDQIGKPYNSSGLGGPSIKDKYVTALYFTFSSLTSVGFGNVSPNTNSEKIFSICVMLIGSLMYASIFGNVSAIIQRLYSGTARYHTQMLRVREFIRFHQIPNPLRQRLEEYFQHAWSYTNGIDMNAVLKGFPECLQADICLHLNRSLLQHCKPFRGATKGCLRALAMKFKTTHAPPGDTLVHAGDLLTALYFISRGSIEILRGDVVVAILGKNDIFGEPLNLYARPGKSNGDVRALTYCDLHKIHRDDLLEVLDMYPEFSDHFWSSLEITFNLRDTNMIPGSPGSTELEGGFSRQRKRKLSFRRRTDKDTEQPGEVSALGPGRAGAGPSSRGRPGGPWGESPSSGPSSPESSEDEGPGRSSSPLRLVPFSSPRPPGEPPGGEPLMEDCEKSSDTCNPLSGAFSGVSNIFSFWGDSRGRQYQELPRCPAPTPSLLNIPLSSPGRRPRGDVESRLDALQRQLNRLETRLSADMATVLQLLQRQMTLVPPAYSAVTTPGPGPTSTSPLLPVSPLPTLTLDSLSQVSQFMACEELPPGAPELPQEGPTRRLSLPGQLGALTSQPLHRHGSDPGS

Row | Structure (SMILES) | hERG current change (%, negative = inhibition) at 10uM
1 | Cc1ccc(NC(=O)CSC(N)=O)cc1Cl | 7.5%
2 | O=C(NCC(c1ccco1)N1CCCC1)c1ccc(Cl)c(S(=O)(=O)N2CCc3ccccc32)c1 (stereo not drawn) | -51%
3 | COc1cc(/C=N/O)ccc1Oc1ccc([N+](=O)[O-])cc1[N+](=O)[O-] | -45.9%
4 | O=[N+]([O-])c1ccc(/C=C/c2ccc3ccccc3n2)cc1 | 5.95%
5 | Cc1ccc(CC(CC(=O)Nc2cccc(C(F)(F)F)c2)C(=O)O)cc1 (stereo not drawn) | 18%
6 | O=C(CSc1nc2[nH]ncc2c(=O)[nH]1)Nc1cccc(Cl)c1 | 4.2%
7 | COc1ccc(NN=Nc2ccc([N+](=O)[O-])cc2)cc1 | 19.1%
8 | CC1CCN(CC(=O)Nc2ccccc2C#N)CC1 | 3.06%
9 | Cc1c(N=Cc2c(O)n(Cc3ccc(F)cc3)c(=O)[nH]c2=O)c(=O)n(-c2ccccc2)n1C | -26%
10 | Cc1onc(-c2ccccc2Cl)c1C(=O)Nc1nc2ccc(S(C)(=O)=O)cc2s1 | -2.5%
11 | CN(C)S(=O)(=O)c1cccc(COC(=O)Cc2c(F)cccc2Cl)c1 | 9.75%
12 | CCS(=O)(=O)N1CCN=C1SCc1cccc(F)c1 | 14.7%
13 | COc1ccc(C(=O)Nc2ccc(N3CCN(C)CC3)cc2)cc1OC | -11.9%
14 | CCC(OC(=O)c1ccco1)C(=O)NCc1ccc(OC)cc1 (stereo not drawn) | -8.67%
15 | CN(C)c1ncc(CN2CCC(CO)(CCCc3ccccc3)CC2)s1 | -51.3%
16 | Cc1ccc2c(cnn2C(=O)CCC(=O)NC2CCCC2)c1 | -10.3%
17 | CCc1cc2c(=O)nc3n(c2s1)Cc1ccccc1/C3=C(/O)c1cccc([N+](=O)[O-])c1 | -4.6%
18 | Cc1cc(NC(=O)CSc2nc(-c3ccccc3)c(C#N)c(=O)[nH]2)no1 | -0.629%
19 | Cn1c(SCc2ccc(Cl)cc2)nnc1-c1ccc2nonc2c1 | 0.685%
20 | Cc1cc(C)n2nc(SCc3ccc(F)cc3Cl)nc2n1 | -4.5%
21 | O=C(/C(Cl)=C/Nc1ccc(Br)cn1)C(F)(F)F | 12.7%

Row | Structure (SMILES) | hERG current change (%, negative = inhibition) at 10uM
22 | COC(=O)c1[nH]c2ccc(C)cc2c1NC(=O)CN1CCN(c2ccccc2)CC1 | -13.7%
23 | COc1ccc(CNC(=O)C2CCCN(c3ncnc4c3nc3n4CCCCC3)C2)cc1 (stereo not drawn) | -37.6%
24 | COc1cc(/C=C(\C#N)C(=O)NCC2CCCO2)ccc1OCCC(C)C (stereo not drawn) | 4.67%
25 | CC(C)(C)OC(=O)COc1cc(OCC(=O)OC(C)(C)C)c2c(=O)cc(-c3ccccc3)oc2c1 | -15%
26 | Oc1ccc(-c2csc(-c3c[nH]c4ccccc34)n2)c(O)c1 | 5.01%
27 | COc1ccc(S(=O)(=O)n2cnc3ccccc32)cc1OC | 12.4%
28 | O=C(Nc1ccc(N2CCN(C(=O)c3ccccc3)CC2)c(Cl)c1)c1cccnc1 | -31.2%
29 | Cn1c(C(=O)N2CCC(C(=O)N3CCN(Cc4ccc5c(c4)OCO5)CC3)CC2)cc2sccc21 | -60.6%
30 | COc1cccc(CSc2nnc(CSc3nc4nc(C)cc(C)n4n3)s2)c1 | -54.4%
31 | COc1ccc(CNCCC(c2ccccc2)c2ccc(OC(C)C)cc2)cc1OC (stereo not drawn) | -69.7%
32 | CCCCN(CCCC)C(=O)CSc1nnc(-c2cc(OC)c(OC)c(OC)c2)o1 | -58.5%
33 | Cc1cc(C)c2c(SC(C)C)nc(N)nc2n1 | -4.12%
34 | COc1ccc(/C=C/C(=O)NC(=S)Nc2ccc(N3CCN(C(C)=O)CC3)cc2)cc1 | 12.2%
35 | CCN(Cc1cnn(C)c1)C(=O)c1ccc(OC2CCN(S(=O)(=O)N(C)C)CC2)cc1 | 19.1%
36 | COCCN=c1scc(-c2cccs2)n1/N=C(\C)c1ccco1 | -2.51%
37 | CCN1CCN(C(c2cccs2)C(C)NC(=S)NC2CCCCC2)CC1 (stereo not drawn) | -60.8%
38 | CN(C)CCCNC(=O)c1cc(C(=O)c2ccccc2)c[nH]1 | 10.5%
39 | Cc1ccccc1C(=O)NC(=S)Nc1ccccc1C(=O)O | 15.5%
40 | COc1cccc(CN2CCN(Cc3cccc4c3OCO4)CC2CCO)c1 (stereo not drawn) | -23.2%
41 | Cc1ccc(-c2nnc(N3CCN(C(=O)CSc4ncn[nH]4)CC3)c3ccccc23)cc1 | -32.6%
42 | Cc1cc(Cl)c(S(=O)(=O)NC2CCCC2)cc1OCC(=O)NC1CCCCC1 | -7.18%

Row | Structure (SMILES) | hERG current change (%, negative = inhibition) at 10uM
43 | O=C(NCc1ccccc1)C(=O)Nc1cccc(C(=O)O)c1 | 4.16%
44 | c1ccc(-n2c(SCc3nc(-c4cccs4)no3)nnc2-c2ccco2)cc1 | -42.6%
45 | N=c1c2c(-c3ccccc3)c(-c3ccccc3)oc2ncn1CCCN1CCOCC1 | -79.2%
46 | COc1ccc(CCC(=O)N2CCN(C3CCCCC3)CC2)cc1 | -69.1%
47 | CC1CCCN(C(=S)Nc2ccc3nc4n(c(=O)c3c2)CCCCC4)C1 (stereo not drawn) | -66.1%
48 | O=C(NCC1(c2ccccc2)CCOCC1)c1cccs1 | 13.9%
49 | Cc1cc(C)c(OCCCCN(C)C)c(Br)c1.O=C(O)C(=O)O | -41.5%
50 | CC1=C(C(=O)OC(C)C)C(c2ccc(Br)s2)NC(=O)N1 (stereo not drawn) | -48%
51 | O=C(NCC1CCN(c2ccc(S(=O)(=O)N3CCOCC3)cc2)CC1)c1ccc(Cl)cc1 | -57.2%
52 | Cc1cccc(-n2nnc(C(=O)NCc3ccccn3)c2N)c1 | 0.598%
53 | O=C(COc1ccc(S(=O)(=O)N2CCCC2)cc1)NCc1cccnc1 | -3.42%
54 | CCOC(=O)c1ccc(NC(=O)c2ccc(NC(=O)C3CCCO3)cc2)cc1 (stereo not drawn) | 17%
55 | Cc1ccc(NC(=O)C2C3C=CC4(O3)C2C(=O)N(CCCN2CCCCC2)C4C(=O)NC2CCCCC2)cc1Cl (stereo not drawn) | 16.3%
56 | COc1ccc(CCN(C)CC(O)c2ccccc2)cc1OC.O=C(O)C(=O)O (stereo not drawn) | -32.2%
57 | Clc1ccc(-c2nc(NCCCN3CCOCC3)c3ccccc3n2)cc1 | -18.9%
58 | COCCCNC(=O)C1CCN(C(=O)c2oc3cc4sc(N(C)C)nc4cc3c2C)CC1 | 7.03%
59 | CCN(CC)CCN(C(=O)c1ccc([N+](=O)[O-])cc1)c1nc2ccc(OC)cc2s1.Cl | -49.7%
60 | CC1CCC(C(C)C)C(OC(=O)Cn2c(-c3ccc(F)cc3)[n+](C)c3ccccc32)C1.[Cl-] (stereo not drawn) | -76.3%
61 | Cc1ccccc1N1CC(O)(c2cccs2)[N+]2=C1CCCC2.[Br-] (stereo not drawn) | -25.9%
62 | CCc1noc(C)c1C(=O)NC1CC(C)(C)Cc2c1cnn2-c1ccccc1 (stereo not drawn) | 5.9%
63 | O=S(=O)(c1ccc(F)c(F)c1)N1CCN(Cc2ccc3c(c2)OCO3)CC1 | -51.4%

Row | Structure (SMILES) | hERG current change (%, negative = inhibition) at 10uM
64 | O=C1C=C(Nc2ccc(O)cc2)C(=O)c2ccccc21 | 4.35%
65 | COc1cccc(CNc2nc(-c3cccnc3)nc3ccccc23)c1 | -15.6%
66 | O=C(CCN1CCN(c2ccc(Cl)cc2)CC1)Nc1ccccc1F | -34%
67 | c1ccc2c(N3CCOCC3)nc(-c3ccncc3)nc2c1 | -31.3%
68 | Cc1cc(C)cc(NC(=O)CSc2ncc(S(=O)(=O)c3ccccc3)c(=O)[nH]2)c1 | 13.6%
69 | CCOC(=O)N1CCN(Cc2nc(N)nc(Nc3ccc(Cl)cc3)n2)CC1 | -72.4%
70 | CCOc1cc(C(=O)N2CCCN(C)CC2)cc(OCC)c1OCC | 14.8%
71 | Nc1cccnc1S(=O)(=O)c1cccc(C(F)(F)F)c1 | 5.59%
72 | CCOC(=O)Cn1c(=N)n(CCOc2ccc(Br)cc2)c2ccccc21.Cl | -69.5%
73 | Cc1c(C)c2ccc(OCC(=O)N3CCN(c4ccc(F)cc4)CC3)c(C)c2oc1=O | 2.26%
74 | COc1ccc(OC)c(S(=O)(=O)N2CCCC(C(=O)NCCN3CCOCC3)C2)c1 (stereo not drawn) | 21.2%
75 | COc1ccc(S(=O)(=O)N2CC(C)OC(C)C2)cc1C(=O)N1CCCCC1 (stereo not drawn) | 6.93%
76 | CC1C(=O)N2CCCc3cc(S(=O)(=O)N(C)Cc4ccccc4)cc1c32 (stereo not drawn) | -14.7%
77 | CC1CC(C)CN(C(=O)Cn2cc(C=O)c3ccccc32)C1 (stereo not drawn) | -4.11%
78 | COc1ccccc1NC(=O)CSc1nnc(CC(=O)Nc2ccccc2F)n1C | 11.4%
79 | Cc1cccc(N(Cc2ccccc2)C(=O)c2ccc(C)c(S(=O)(=O)N3CCOCC3)c2)c1 | -17.6%
80 | O=C(NCc1ccccc1CN1CCCC1)C1CCN(S(=O)(=O)c2ccc(Cl)cc2)CC1 | -69.4%
81 | COC(=O)Cn1c(=O)c(C(=O)CCl)c(N)n(Cc2ccccc2)c1=O | -0.133%
